Pf growth 96h = P. falciparum growth inhibition at 96 hour, primary screen for plastid delayed-death inhibitors | P. falciparum luciferase reporter growth, 96 h | Potency, µM (doses to about 28.7 µM), most hits filed as inhibitors | 320,000 compounds, 6.9% hits | AID 504834
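Infected RBCs, 2% Hct / 0.05% parasitemia final; luciferase-reporter P. falciparum; cpd 96 h, 37 C, 5% CO2; luciferase detection reagent; luminescence.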
SARS PLP yeast = SARS-CoV PLP inhibition in yeast. S. cerevisiae expressing SARS-CoV PLpro, growth rescue. Potency, µM (highest dose often 32.9 µM), actives largely listed as activators. 330,000 compounds, 0.19% hits; calls by dose curve; note: nearly all actives have a fitted effect of over 55% in size
Pf growth 48h = inhibits P. falciparum growth in the first generation, 48 h | P. falciparum luciferase growth in erythrocytes, 48 h | Potency, µM (doses to about 28.7 µM), most hits filed as inhibitors | 310,000 compounds, 5.9% hits
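Compounds are pin-transferred into medium, infected erythrocytes (2% hematocrit, 0.1% parasitemia final) are added, and plates sit one parasite generation at 37 C in 5% CO2. Detection reagent is then added and luminescence measured.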
Sm TGR inh = S. mansoni TGR enzyme inhibition; purified TGR, DTNB reduction, TNB absorbance 405 nm; Potency, µM (titrated, usually from 114 µM), usual class: inhibitors; 360,000 compounds, 3% hits; AID 485364; note: nearly all actives have a fitted effect of over 60% in size
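Kinetic colorimetric format: TGR-catalysed, NADPH-driven DTNB reduction monitored via TNB absorbance. Enzyme dispensed at 20 nM; compound exposure 15 min at room temperature before reaction start.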
Large screens that a line does not name were inactive; ! = a repeat was not active. Rows were chosen to be rich in hits. Some 12% of all compounds tested hit in one or more screens of this group. Unless noted, calls come from the whole dose curve; as a rule, active = well fitted curve in the direction sought with a large enough effect; inconclusive = small, poorly fitted or top-dose-only effect, or another doubt; inactive = no such curve, though single readings can be large; an effect the other way counts as inactive or inconclusive.

O=C(CCS(=O)(=O)c1cc(Br)cc2c1N(C(=O)C1CC1)CC2)NCc1ccco1	Pf growth 48h 8.3µM, Sm TGR inh inconclusive
COc1ccc(NC(=O)C2=C(C)Nc3nc(SCc4ccc(Cl)cc4)nn3C2c2cccc(OC)c2OC)cc1 (stereo not drawn)	none (no result: Pf growth 96h, SARS PLP yeast, Pf growth 48h)
COc1ccc(C2=NNC(c3cc(Cl)cc4c3OCOC4)C2)c(O)c1 (stereo not drawn)	Pf growth 48h 8.3µM (no result: Sm TGR inh)
Cc1cccc(C(C)C)c1NC(=O)c1ccc2c(c1)CCN2S(C)(=O)=O	none (no result: Pf growth 96h, SARS PLP yeast, Pf growth 48h)
Cc1c(Cl)cccc1NC(=S)NCCc1ccc(S(N)(=O)=O)cc1	Pf growth 96h 10µM
CCOc1ccc(NC(=O)CNC(=O)c2nn(-c3ccc(OC)cc3)c(=O)c3ccccc23)cc1	Pf growth 48h 9.28µM
CCOc1ccc(N2C(=O)NC(=O)/C(=C/c3cnc(SC)nc3)C2=O)cc1	Pf growth 96h inconclusive, Sm TGR inh 8.9µM
Cc1[nH]c2ccccc2c1/C=C/C(=O)c1ccccc1	none
COc1ccc(CC(=O)Nc2nccs2)cc1S(=O)(=O)N1CCOCC1	none (no result: Pf growth 96h, Pf growth 48h, Sm TGR inh)
CCN(Cc1ccccc1)C(=O)c1ccc(CNS(=O)(=O)c2ccc(C)cc2)cc1	Pf growth 48h inconclusive
O=C(CCN1CCc2ccccc21)c1ccc2c(c1)OCCO2	Pf growth 96h 2.1µM, Pf growth 48h 5.2µM, Sm TGR inh inconclusive
CN(C(=O)/C=C/c1ccco1)c1ccccc1C(=O)O	Sm TGR inh 3.5µM
Cc1ccc(-n2ncc(C(=O)N3CCC(c4ccccc4)C3)c2C2CCN(C(=O)OC(C)(C)C)CC2)cc1 (stereo not drawn)	none (no result: Pf growth 96h, SARS PLP yeast, Pf growth 48h)
COc1ccc(CCNC(=O)Cc2ccc(NS(=O)(=O)c3ccc(F)cc3)cc2)cc1OC	Pf growth 96h inconclusive, Pf growth 48h inconclusive
O=C(Nc1ccc(S(=O)(=O)Nc2ncccn2)cc1)c1ccccc1NS(=O)(=O)c1ccc(F)cc1	none (no result: Sm TGR inh)
CN(C)c1ccc(NC(=O)Oc2ccccc2)cc1	Pf growth 96h 0.147µM (no result: Pf growth 48h)
Cc1ccc(C(=O)OCC(=O)N(C)C2CCS(=O)(=O)C2)cc1S(=O)(=O)N1CCCCC1 (stereo not drawn)	none
O=C(COc1ccc(Cl)cc1)Nc1ccc2c(c1)C(=O)NC2=O	Pf growth 96h inconclusive
CCOC(=O)c1[nH]c2c(c1Cc1ccccc1OC)C(=O)CC(c1ccc(OC)cc1)C2 (stereo not drawn)	none (no result: Pf growth 96h, SARS PLP yeast, Pf growth 48h)
CC(=O)c1cccc(NS(=O)(=O)c2ccc(-c3cc(C)no3)s2)c1	none
Cc1noc(/C=C/c2ccco2)c1S(=O)(=O)N1CCC(C(=O)N2c3ccccc3CC2C)CC1 (stereo not drawn)	Pf growth 48h inconclusive, Sm TGR inh 39.8µM
CN1/C(=C\C(=O)Nc2ccc(Br)cc2)C(C)(C)c2ccccc21	none
Cc1ccc(N(CC(=O)Nc2cc(Cl)ccc2Oc2ccccc2)S(C)(=O)=O)cc1C	Pf growth 96h 8.28µM (no result: Pf growth 48h)
CN1C(=O)C(Cc2ccc(OCc3ccccc3)cc2)C(=O)N(C)C1=O	none
Cn1cc(S(=O)(=O)N2CCc3ccccc32)cc1C(=O)Nc1ccc(Cl)cc1	Pf growth 48h 13µM
CCOc1ccc(NC(=O)CC2C(=O)N(c3ccccc3)C(=O)N2Cc2cccc(OC)c2)cc1 (stereo not drawn)	none (no result: Pf growth 96h, SARS PLP yeast, Pf growth 48h)
CCOC(=O)CN1C(=O)COc2ccc(Cl)cc21	Pf growth 96h inconclusive
CC(C)(C)NCC(O)c1cc(Cl)c(N)c(Cl)c1 (stereo not drawn)	Pf growth 96h 11µM!, SARS PLP yeast inconclusive, Pf growth 48h 12µM
CN(C)c1ccc(P(=O)(OC2CCCCC2)C(Nc2ccccc2)c2cccnc2)cc1 (stereo not drawn)	Pf growth 96h 2.94µM, Pf growth 48h 9.28µM
CN(c1ccccc1)S(=O)(=O)c1cccc(C(=O)NCCc2ccc(O)c(O)c2)c1	Pf growth 96h inconclusive, Pf growth 48h 13µM, Sm TGR inh 16µM
O=S(=O)(c1ccccc1)c1nc(-c2ccccc2Cl)oc1N1CCCCCC1	none (no result: Pf growth 96h, SARS PLP yeast, Pf growth 48h)
CCOc1ccc(S(=O)(=O)N2CCN(C(=S)NC3CC3)CC2)cc1	Pf growth 96h inconclusive, Pf growth 48h 4.15µM
CCc1ccccc1NC(=O)NC1CC2CCC(C1)N2Cc1cccs1 (stereo not drawn)	Pf growth 96h inconclusive
O=C(CCCN1C(=O)/C(=C/c2ccccc2OC(F)F)SC1=S)Nc1cccnc1	none (no result: Pf growth 96h, Pf growth 48h, Sm TGR inh)
CC(C)n1nnnc1SCC(=O)NC1CCCC1	Pf growth 96h 5.22µM
CC(NC(=O)Nc1ccccc1)C(c1ccccc1)N1CCOCC1 (stereo not drawn)	none
COc1ccc([C@@H]2Sc3cc(OC)ccc3N(CCN(C(C)C)C(C)C)C(=O)[C@H]2OC(C)=O)cc1	Pf growth 96h inconclusive, Pf growth 48h 12µM
O=C(CCCN1C(=O)C(c2ccccc2)Oc2cccnc21)NCCc1ccc(Cl)cc1 (stereo not drawn)	Pf growth 96h 9.28µM, Pf growth 48h inconclusive
COc1ccc(Cl)cc1NC(=O)CN(C)CC(=O)NC(C)c1ccccc1 (stereo not drawn)	Pf growth 48h 10µM
Cc1cccnc1NC(=O)C(c1ccccc1)c1ccccc1	none
COc1ccc(N2CCN(C(=O)c3ccc4c(c3)[nH]c(=S)n3c5ccccc5nc43)CC2)cc1	none
COc1ccc(CCNC(=O)c2ccc(N(C)S(=O)(=O)c3ccc(C)cc3)cc2)cc1	Pf growth 48h inconclusive
Oc1ccc(Cl)cc1C1=NNC(c2cc(Br)cc3c2OCOC3)C1 (stereo not drawn)	Pf growth 48h inconclusive, Sm TGR inh 25µM
O=C(CCN1CCC(c2ccccc2)C1)c1cccs1 (stereo not drawn)	Pf growth 96h inconclusive
C=CCN=c1scc(-c2ccc(F)cc2)n1/N=C/c1ccccn1	Pf growth 96h inconclusive, Pf growth 48h inconclusive
Cc1ccnc(NC(=O)c2cc(S(=O)(=O)NCc3ccccc3)ccc2C)c1	none
CC(NC(=O)c1cc(-c2ccc(Cl)cc2)on1)c1ccccc1 (stereo not drawn)	none (no result: Pf growth 96h, SARS PLP yeast, Pf growth 48h)
Cc1ccc(CN(C)C(=O)c2cccc(S(=O)(=O)N3CCc4ccccc4C3)c2)o1	Sm TGR inh 28µM
O=C(O)C1SCCN1S(=O)(=O)c1ccc(N=NN2CCOCC2)cc1 (stereo not drawn)	Pf growth 96h 1.9µM
Cc1ccc(C(O)(C(=O)NNc2ccccn2)c2ccc(C)cc2)cc1	Pf growth 96h inconclusive
N[C@H]1C(O)O[C@H](CO)[C@@H](O)[C@@H]1O (stereo partly drawn)	none (no result: SARS PLP yeast)
CC(NC(=S)Nc1ccc(Cl)cc1)C(c1ccccc1)N1CCOCC1 (stereo not drawn)	Pf growth 96h 10µM, Pf growth 48h inconclusive
N#CC(C#N)=Cc1cnc(N2CCN(c3ccccc3)CC2)s1	none (no result: Pf growth 48h)
Cc1c(Cl)cccc1NC(=S)NCCc1ccc(Cl)cc1	Pf growth 96h inconclusive, Pf growth 48h inconclusive
Cc1ccc(S(=O)(=O)CCC(=O)N2CCN(c3ccc(Cl)cc3)CC2)cc1	Pf growth 96h inconclusive, Sm TGR inh 13µM
COC(=O)CN1C(=O)[C@H]2[C@@H](c3ccc(C)o3)N3C(=O)CN(CC4CC4)C(=O)[C@@]3(C)[C@H]2C1=O	Sm TGR inh 16µM
COc1ccc2cc(C(=O)C3CCCN(C(=O)CCc4cnn(C)c4)C3)ccc2c1 (stereo not drawn)	Pf growth 96h inconclusive
Cc1csc(=O)n1CCC(=O)OCC(=O)NCc1ccc(Cl)cc1Cl	none
COc1ccc2cc1Oc1ccc(cc1)C[C@H]1c3c(cc4c(c3Oc3cc5c(cc3OC)CCN(C)[C@@H]5C2)OCO4)CCN1C	Pf growth 96h 1.47µM, Pf growth 48h 1.85µM
